Holding throughout (type): functional
The target in assay [1] is Solute carrier family 2, facilitated glucose transporter member 1 (Homo sapiens) (UniProt P11166). The assay is described as follows: ST_JUDE_LEISH: Cytotoxicity at 2uM final concentration against transgenic Leishmania Mexicana promastigotes LmGLUT1 that are glucose transport deficient and complemented with the human glucose transporter GLUT1. Activity is measured by DNA content using SYBR green in vitro.

The target of assay [2] is Hexose transporter 1 (Plasmodium falciparum) (UniProt O97467). The assay is described as follows: ST_JUDE_LEISH: Cytotoxicity at 2uM final concentration against transgenic Leishmania Mexicana promastigotes LmPfHT that are glucose transport deficient and complemented with the Plasmodium falciparum hexose transporter. Activity is measured by DNA content using SYBR green in vitro.

In assay [3] the target is Glucose transporter (Leishmania mexicana) (UniProt O61059). The assay is described as follows: ST_JUDE_LEISH: Cytotoxicity at 2uM final concentration against transgenic Leishmania Mexicana promastigotes LmGT2 that are glucose transport deficient and complemented with the L. Mexicana glucose transporter 2. Activity is measured by DNA content using SYBR green in vitro.

Chain of Solute carrier family 2, facilitated glucose transporter member 1 (Homo sapiens) (P11166 whole entry): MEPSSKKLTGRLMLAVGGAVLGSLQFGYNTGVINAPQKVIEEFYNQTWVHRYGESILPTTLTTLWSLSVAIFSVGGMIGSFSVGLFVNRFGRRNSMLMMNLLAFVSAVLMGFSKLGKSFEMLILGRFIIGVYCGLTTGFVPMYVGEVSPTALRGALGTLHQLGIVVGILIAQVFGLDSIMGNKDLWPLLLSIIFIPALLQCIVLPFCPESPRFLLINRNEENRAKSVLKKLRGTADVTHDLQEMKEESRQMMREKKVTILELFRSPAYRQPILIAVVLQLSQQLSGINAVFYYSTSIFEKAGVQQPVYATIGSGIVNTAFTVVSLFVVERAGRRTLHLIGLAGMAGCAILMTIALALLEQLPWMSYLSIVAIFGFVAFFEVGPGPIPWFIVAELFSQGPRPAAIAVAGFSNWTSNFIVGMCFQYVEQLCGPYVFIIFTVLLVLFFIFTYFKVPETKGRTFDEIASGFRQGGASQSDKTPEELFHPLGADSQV

`CCCCCCCN1CCC(NC(=O)Nc2ccnc3ccc(OC)cc23)C(CO)C1` (stereo not given): the inhibition is -0.96% in assay [1], -1.62% in assay [2] and -3.37% in assay [3].

Regarding `CCNc1cc(C(=O)N[C@@H](Cc2ccccc2)[C@H](O)CNC(C)(C)CC(C)(C)C)c(F)c(N2CCCCS2(=O)=O)c1`, the inhibition was -2.27% in assay [1], -1.17% in assay [2] and -0.53% in assay [3].

For `COc1ccc2nccc([C@@H](O)CN3CCC(NC/C=C/c4cccnc4)CC3)c2c1`, the inhibition in assay [1] came to 1.71%; in assay [2], 2.98%; in assay [3], 2.59%.

For the compound `Cc1cc(NCCC(=O)Nc2ccccc2)nc(NCc2ccccc2C)n1`, the inhibition in assay [1] is 11%; in assay [2], 10.5%; in assay [3], 7.37%.

For `O=C(Cc1ccccc1)NC1CCN(c2ccnc3cc(Cl)ccc23)C1` (stereo not given), the inhibition in assay [1] stood at 2.05%; in assay [2] it was 2.03%; in assay [3], 3.56%.

Consider `CCCCC(CC)CN1C(=O)C(c2ccccc2)(c2ccccc2)N=C1N` (stereo not given), for which the inhibition in assay [1] was -0.17%; in assay [2], 0.02%; in assay [3] it was 2.42%.

For the compound `O=C(Nc1cccc(-c2nn3ncccc3c2-c2ccnc(Nc3cccnc3)n2)c1)c1c(F)cccc1F`, the inhibition is 1.51% in assay [1], 3.78% in assay [2] and 2.21% in assay [3].

As for `COCCNC(=O)C(CNC(=O)c1ccc2c(c1)OCO2)NC(=O)c1ccc(-c2ccccc2)cc1` (stereo not given), the inhibition came to 3.8% in assay [1], 0.37% in assay [2] and 0.64% in assay [3].

Regarding `Cc1cc(OCC(=O)Nc2ccc(-c3nc4ccccc4[nH]3)cc2)cc(C)c1Cl`, the inhibition in assay [1] is 0.45%; in assay [2], 2%; in assay [3], -0.9%.

In the case of `COc1ccc(Cc2nc3c(n2C(C)=O)SC(c2ccc(Cl)c(Cl)c2)=NN3C(C)=O)cc1`, the figures for the inhibition in assay [1], in assay [2] and in assay [3] were 0.08%, 5.48% and 5.39%, respectively.

Turning to `CCC(C)NC(=O)Nc1ccc(-c2cccc(-c3nc4ccccc4[nH]3)c2)cc1` (stereo not given), the inhibition is -0.78% in assay [1], 4.24% in assay [2] and 5.49% in assay [3].

`O=C(/C=C/c1ccc(C(F)(F)F)cc1)NCCCCCN1CCCN(C(=O)Nc2ccc(Cl)cc2)CC1`: the inhibition in assay [1] was 5.01%; in assay [2], 4.49%; in assay [3] it was 1.84%.

As to `COc1ccc(NC(=O)[C@H](CC(C)C)Nc2cc(C)nc(Nc3ccccc3)n2)cc1`, the results for the inhibition in assay [1], in assay [2] and in assay [3] were 19.2%, 15.8% and 14.9%, respectively.

`O=C(Nc1ccc(Oc2cccnc2)cc1)C1CCN(Cc2cc(Cl)ccc2O)CC1`: the results for the inhibition in assay [1], in assay [2] and in assay [3] were 2.3%, 4.55% and 1.47%, respectively.

`COc1cccc2c(N/N=C/c3ccc([N+](=O)[O-])cc3)ccnc12`: the inhibition in assay [1] worked out at 11.3%; in assay [2] it was 6.04%; in assay [3], 1.25%.

On to `Cc1cccc2nc(-c3ccc(-c4cccc(NC(=O)NCc5cccc(F)c5)c4)s3)[nH]c12`, for which the inhibition in assay [1] is -1.66%; in assay [2], -0.47%; in assay [3], -1.14%.

Take `FC(F)(F)c1ccc2[nH]c(-c3ccc(-c4cccc(CNCCN5CCNCC5)c4)cc3)nc2c1`: the values for the inhibition in assay [1], in assay [2] and in assay [3] were 0.53%, -0.94% and -1.87%, respectively.

For `Clc1cnc2ccc3c(c2c1CCN1CCC(NCc2cc4c(cn2)OCCO4)CC1)OCCO3`, the results for the inhibition in assay [1], in assay [2] and in assay [3] were 27.3%, 42.2% and 14.9%, respectively.

Regarding `O=C(Nc1ccc(-c2cccc(-c3nc4cc(F)ccc4[nH]3)c2)cc1)c1cnn2cccnc12`, the inhibition in assay [1] amounted to 2.14%; in assay [2], 3.22%; in assay [3], 0.84%.

As for `O=C(Nc1ccccc1)N1CCC(CN2CCOC(c3ccccc3)(c3ccccc3)C2)CC1`, the results for the inhibition in assay [1], in assay [2] and in assay [3] were 7.91%, 4.78% and 7.57%, respectively.

Take `CC(=O)Nc1ccc([N+](=O)[O-])c2c(Br)cccc12`: the inhibition in assay [1] stood at 8.2%; in assay [2] it was 8.74%; in assay [3], 10.4%.

As to `Nc1ncc(-c2cn[nH]c2)cc1-c1nc2ccc(F)cc2[nH]1`, the inhibition amounted to 2.58% in assay [1], 3.29% in assay [2] and 1.99% in assay [3].

Consider `FC(F)(F)c1ccc(NC(=S)N2CCC(CCN3CCC(c4c[nH]c5ccccc45)CC3)CC2)cc1`, for which the inhibition in assay [1] came to 5.27%; in assay [2] it was 3.8%; in assay [3] it was 5.31%.

For `COc1ccc2nccc(N3CCC(SCCNCc4ccc5c(n4)NC(=O)CO5)C3)c2n1` (stereo not given), the inhibition is 0.4% in assay [1], 2.93% in assay [2] and 2.08% in assay [3].

On to `O=C(/C=C/c1ccc(Cl)c(Cl)c1)NCCCCCN1CCC(NC(=S)Nc2ccc(Cl)c(Cl)c2)CC1`, for which the inhibition in assay [1] came to 4.99%; in assay [2], 5.09%; in assay [3] it was 3.5%.

Turning to `COc1ccc(CN(C)CCCCc2ccc(NC(=O)COc3cccc4sc5ccccc5c(=O)c34)cc2)cc1OC`, the inhibition was 1.62% in assay [1], -3.06% in assay [2] and 0.59% in assay [3].

Consider `Cc1[nH]c2ccccc2c1CC1CCN(CC2CCN(C(=O)/C=C/c3ccc(Cl)c(Cl)c3)CC2)CC1`, for which the inhibition was determined as 0.92% in assay [1], 1.33% in assay [2] and 1.79% in assay [3].

On to `CN1C(C)(C)CC(NC(=O)c2ccc(-c3cc4cc(Cl)c(Cl)cc4[nH]3)o2)CC1(C)C`, for which the figures for the inhibition in assay [1], in assay [2] and in assay [3] were 4.77%, 4.2% and 6.1%, respectively.

`C=C[C@]1(C)C[C@@H](OC(=O)CSC2CN3CCC2C3)[C@@]2(C)C3C(=O)CC[C@@]3(CC[C@H]2C)[C@@H](C)[C@@H]1O` (stereo not given in full): the inhibition in assay [1] turned out to be 72.8%; in assay [2] it was 73.2%; in assay [3], 59%.

As to `NC(=O)Nc1ccc2cn[nH]c2c1`, the inhibition is -0.02% in assay [1], 0.57% in assay [2] and 0.33% in assay [3].

On to `CCn1c(-c2nonc2N)nc2c(Cl)ncc(O[C@H](CCN)c3ccccc3F)c21`, for which the inhibition in assay [1] amounted to 58.6%; in assay [2], 48.5%; in assay [3], 20.2%.

`Cc1cc(C2CCN(CCCCNC(=O)c3ccc(NC(=O)c4ccc(Cl)cc4)cc3)CC2)c(C)cc1OCc1ccncc1`: the inhibition in assay [1] was 8.72%; in assay [2], 7.09%; in assay [3], 7.42%.

Take `O=C(/C=C/c1ccc(Cl)c(Cl)c1)NCCCCCN1CCN(C(=O)Nc2cccc(F)c2)CC1`: the inhibition in assay [1] is 3.99%; in assay [2], 2.95%; in assay [3], 2.33%.

As for `O=C(NCCc1ccccc1)N(Cc1cccc(-c2ccc(CNCc3ccc4c(c3)OCO4)cc2)c1)C1CCN(Cc2ccccc2)CC1`, the figures for the inhibition in assay [1], in assay [2] and in assay [3] were 1.17%, 2.76% and 1.29%, respectively.

As to `CCC[C@@H]([C@@H](CC(C)C)C(=O)N[C@@H](CCCCNC(=O)c1ccccn1)C(=O)Nc1nccs1)N(O)C=O`, the inhibition in assay [1] amounted to 4.93%; in assay [2], 6.98%; in assay [3], 1.73%.

These data come from ChEMBL document CHEMBL3433997, “St. Jude Leishmania screening dataset” (2016).
